Common to all, as to experiment: NCI-60 one-dose screen, 48 h (100 = growth as untreated, 0 = no growth, -100 = all killed)
What all share (conditions): 10 µM unless noted

The subject of assay [1] is NCI-H23 lung.
Assay [2] deals with NCI-H226 lung.
Assay [3] deals with NCI-H322M lung.
In assay [4] the test system is HOP-62 NSCLC.
Assay [5] concerns NCI-H460 lung.
Assay [6] relates to HOP-92 NSCLC.
The test system of assay [7] is NCI-H522 lung.
The test system of assay [8] is A549/ATCC NSCLC.
The test system of assay [9] is 786-0 renal.
Assay [10] deals with COLO 205 colon.

The panel holds about 83,000 compounds, 20% with a hit somewhere; the sample as a whole holds those more often.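 Treatment: one concentration, 48 hours, 96-well format. Scoring: percent growth, with anything below 10 considered active.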 The source made the active and inactive calls.

On to `COc1cc(O)c2c(c1)/C=C/C[C@H](O)[C@H](O)C(=O)/C=C\C[C@H](C)OC2=O`, for which the growth is -1.38% (active) in assay [1]; 40.6% (inactive) in assay [2]; 64% (inactive) in [3]; 51.1% (inactive) in assay [4]; 23.2% (inactive) in [5]; -15.4% (active) in assay [6]. Besides, the growth in assay [7] was -61.3% (active); in assay [8], 58.6% (inactive); in assay [9], 24.7% (inactive); in [10] it was -5.15% (active).
For `Cc1ccc(NC(=O)c2cccc(CN3CCN(C)CC3)c2)cc1Oc1ccc(-c2[nH]nc3ncnc(N)c23)cc1`, the growth is 75.6% (inactive) in [1]; 76.9% (inactive) in assay [2]; 83.9% (inactive) in assay [3]; 80.9% (inactive) in assay [4]; 72.8% (inactive) in assay [5]; 65.3% (inactive) in assay [6]. Also, the growth in assay [7] is 77.1% (inactive); in [8], 61.9% (inactive); in assay [9], 40.8% (inactive); in assay [10], 10.1% (inactive).
`CCOC(=O)C1=C(C)Nc2nc3ccccc3n2C1c1ccccc1` (stereo not given): the growth in [1] is 97% (inactive); in [2], 104% (inactive); in [3], 104% (inactive); in assay [4] it was 100% (inactive); in assay [5], 74.7% (inactive); in assay [6], 95.7% (inactive). In addition, the growth in assay [7] is 93.3% (inactive); in assay [8] it was 92.7% (inactive); in assay [9], 95.4% (inactive); in assay [10] it was 104% (inactive).
Take `O=C(CCCCCCN1CC(=O)N2[C@@H](c3cccc(Cl)c3)c3[nH]c4ccccc4c3C[C@H]2C1=O)NO`: the growth in assay [1] was 71.3% (inactive); in [2], 102% (inactive); in [3], 66.4% (inactive); in assay [4] it was 51.9% (inactive); in assay [5] it was 43.1% (inactive); in [6], 44.5% (inactive). Further, the growth was 19.2% (inactive) in assay [7], 79.6% (inactive) in [8], 79% (inactive) in assay [9] and 36.9% (inactive) in assay [10].
`CCOC(=O)c1nn(-c2ccccc2)c(=O)c2c(N)c(C#N)c(-c3cccs3)cc12`: the growth was 69.4% (inactive) in assay [1]; 60% (inactive) in assay [2]; 91.4% (inactive) in assay [3]; 80.4% (inactive) in [4]; 92.9% (inactive) in [5]; 61.3% (inactive) in [6]. In addition, the growth was 83.8% (inactive) in assay [7], 87.2% (inactive) in assay [8], 41.4% (inactive) in assay [9] and 102% (inactive) in assay [10].
As for `Cn1cc(-c2nn3cc(-c4cccnc4)nc3s2)c2ccccc21`, the growth was 30.1% (inactive) in assay [1]; 30.2% (inactive) in [2]; 55.3% (inactive) in assay [3]; 39.1% (inactive) in assay [4]; 9.94% (active) in assay [5]; 26.1% (inactive) in assay [6]. The growth is -12.9% (active) in assay [7], 44% (inactive) in assay [8], 59.7% (inactive) in [9] and -2.12% (active) in assay [10].
`CCCCCCNC(=O)Oc1ccc(/C(=C(/C)c2ccc(OC)cc2)c2ccc(OCCN3CCCC3)cc2)cc1`: the growth in assay [1] was 78.8% (inactive); in [2], 96.6% (inactive); in [3] it was 86.2% (inactive); in [4], 88.4% (inactive); in assay [5], 55.3% (inactive); in assay [6] it was 62.8% (inactive). Further, the growth was 92.2% (inactive) in [7], 73.3% (inactive) in assay [8], 40.9% (inactive) in assay [9] and 76.2% (inactive) in assay [10].
As for `COC(=O)Nc1ccc(-c2nc(-c3cccc(O)c3)c(-c3ccnc(Br)c3)[nH]2)cc1`, the growth was 67.2% (inactive) in assay [1]; 63.8% (inactive) in [2]; 68.4% (inactive) in [3]; 64.7% (inactive) in [4]; 26.8% (inactive) in assay [5]; 51.5% (inactive) in assay [6]. Moreover, the growth in assay [7] is 56% (inactive); in [8], 62.2% (inactive); in assay [9], 34.6% (inactive); in [10] it was 95.4% (inactive).
Consider `CCC(=O)Nc1cc(Nc2cc(NC3CC3)n3ncc(C#N)c3n2)ccc1C`, for which the growth in assay [1] was 15.3% (inactive); in [2], 26.4% (inactive); in assay [3], 19.4% (inactive); in [4], 24.8% (inactive); in assay [5], 16.1% (inactive); in assay [6] it was 6.91% (active). Further, the growth is 27% (inactive) in [7], 26.9% (inactive) in [8], 42% (inactive) in [9] and 30.4% (inactive) in assay [10].
In the case of `Clc1ccc(-c2csc(Nc3cccc(Nc4csc(-c5ccc(Cl)cc5)n4)c3)n2)cc1`, the growth in assay [1] is 72.3% (inactive); in assay [2] it was 74.6% (inactive); in [3], 68.9% (inactive); in [4], 85.3% (inactive); in assay [5], 79.1% (inactive); in assay [6] it was 75.9% (inactive). Further, the growth in assay [7] was 45.6% (inactive); in assay [8], 88.5% (inactive); in assay [9], 104% (inactive); in assay [10], 94.2% (inactive).
As to `O=C(CSc1nnc(-c2ccc(Cl)cc2)n1-c1ccccc1)Nc1ccc(F)cc1`, the growth in [1] was 82.3% (inactive); in assay [2] it was 96.1% (inactive); in assay [3], 80.3% (inactive); in [4], 75.2% (inactive); in [5], 40.8% (inactive); in [6] it was 99.2% (inactive). The growth in assay [7] is 71.8% (inactive); in [8] it was 57.3% (inactive); in assay [9], 68.1% (inactive); in assay [10], 96.6% (inactive).
As for `CS(=O)(=O)c1ccc(-c2nn(-c3ccccc3)cc2/C=N/NC(=O)c2ccncc2)cc1`, the growth in assay [1] is 97.5% (inactive); in assay [2], 110% (inactive); in assay [3] it was 96.9% (inactive); in [4], 105% (inactive); in assay [5], 114% (inactive); in assay [6], 96.3% (inactive). Also, the growth in assay [7] was 84.7% (inactive); in [8], 102% (inactive); in assay [9], 82.6% (inactive); in assay [10], 110% (inactive).
Regarding `O=C1[C@H]2Cc3c([nH]c4ccccc34)[C@@H](c3c(Cl)cccc3Cl)N2C(=O)CN1C1CCN(Cc2ccccc2)CC1`, the growth is 104% (inactive) in assay [1]; 103% (inactive) in assay [2]; 101% (inactive) in [3]; 90.7% (inactive) in assay [4]; 8% (active) in assay [5]; 83.8% (inactive) in assay [6]. For the same compound, the growth in [7] was 38.2% (inactive); in assay [8] it was 94.2% (inactive); in [9] it was -58.2% (active); in assay [10], 101% (inactive).
Regarding `COc1ccc(CCN2C(=O)/C(=C/c3nc(CO)cs3)SC2=S)cc1`, the growth is 86.7% (inactive) in assay [1]; 101% (inactive) in assay [2]; 95.7% (inactive) in assay [3]; 82.8% (inactive) in assay [4]; 102% (inactive) in assay [5]; 27.7% (inactive) in assay [6]. Also, the growth in [7] was 35.9% (inactive); in assay [8] it was 95.3% (inactive); in assay [9], 27.9% (inactive); in assay [10], 102% (inactive).
For `O=C(Cn1cc(CN2C(=O)c3ccc([N+](=O)[O-])cc3C2=O)nn1)Nc1ccccc1Br`, the growth in assay [1] is 98.1% (inactive); in assay [2], 104% (inactive); in assay [3] it was 98.2% (inactive); in assay [4], 109% (inactive); in [5] it was 108% (inactive); in assay [6] it was 114% (inactive). Besides, the growth in [7] is 102% (inactive); in assay [8] it was 108% (inactive); in assay [9], 107% (inactive); in assay [10], 117% (inactive).
As for `COc1ccc(-c2nnc(/N=C3/C(=O)Nc4ccc(Br)cc43)o2)cc1`, the growth in assay [1] was 95.5% (inactive); in [2], 101% (inactive); in assay [3], 93.9% (inactive); in assay [4], 106% (inactive); in [5], 101% (inactive); in assay [6], 97.1% (inactive). The growth is 98.6% (inactive) in assay [7], 104% (inactive) in assay [8], 103% (inactive) in assay [9] and 105% (inactive) in assay [10].

Source of the values: PubChem BioAssay (NCI).
